Assay outcomes deposited in PubChem by several laboratories.
MEKK3 PB1 HTS: raises or lowers MEK5 binding to the human MEKK3 PB1 domain; Q99759; bead-based flow cytometry, Alexa488-MEK5 binding to MEKK3; actives lie on both sides; 0 = blocked by unlabeled MEK5, 100 = vehicle; binding response (% of control), % at 10 µM; actives 1.4% (n = 290,000); AID 1529;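 active means binding response more than 3 SD above or below the average of its plate-row segment, actives on both sides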;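 further: Alexa488 bead fluorescence after subtracting the streptavidin-only scavenger bead signal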
Target sequence (Q99759 whole entry, looked up, the tested form may be a part): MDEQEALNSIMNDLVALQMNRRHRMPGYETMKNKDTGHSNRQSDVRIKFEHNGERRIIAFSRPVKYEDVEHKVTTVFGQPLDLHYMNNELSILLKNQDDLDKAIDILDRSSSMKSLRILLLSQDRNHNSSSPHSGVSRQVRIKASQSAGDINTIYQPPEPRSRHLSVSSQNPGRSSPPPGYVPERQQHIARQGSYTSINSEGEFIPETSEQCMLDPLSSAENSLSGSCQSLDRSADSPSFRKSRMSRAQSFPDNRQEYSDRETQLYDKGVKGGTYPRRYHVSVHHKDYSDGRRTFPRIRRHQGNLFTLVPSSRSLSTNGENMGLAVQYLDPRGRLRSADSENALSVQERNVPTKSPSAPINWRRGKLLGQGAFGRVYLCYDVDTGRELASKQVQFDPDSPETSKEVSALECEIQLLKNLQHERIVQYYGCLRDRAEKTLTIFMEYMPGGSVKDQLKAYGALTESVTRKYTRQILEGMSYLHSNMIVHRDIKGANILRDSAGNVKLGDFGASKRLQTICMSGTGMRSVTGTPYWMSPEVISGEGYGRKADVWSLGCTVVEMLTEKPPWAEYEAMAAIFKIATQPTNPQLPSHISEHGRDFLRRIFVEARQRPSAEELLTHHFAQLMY
DNA FID counter: fluorescent intercalator displacement, NS3 helicase counter-screen | DNA fluorescent intercalator displacement, fluorescence | inhibition, % at 7.9 µM | actives 0.17% (n = 290,000) | AID 1845; in the data active means inhibition above about 37%;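 further: higher means more ethidium bromide displaced from hairpin DNA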
MEKK2 WT-MEK5: raises or lowers MEK5 binding to wildtype human MEKK2 PB1 domain; Q9Y2U5; bead flow cytometry, Alexa488-MEK5 binding to MEKK2 WT; actives lie on both sides; binding response (% of control), % at 10 µM; actives 1.1% (n = 290,000); AID 1531; in the data active means binding response below about 67% or above about 130%
dFosB activator: mouse delta FosB homodimer activation. actives 0.99% (n = 340,000). AID 493131. P13346. purified delta FosB, TAMRA-CDK5 oligo fluorescence polarization; percent of positive-control signal above neutral wells. activation, % at 25 µM;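 active means mean activation above about 17%, with every replicate also reaching it, limit read from the data, passing the limit was not always enough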
MEKK2 mut-MEK5: signal of MEK5 binding to mutant human MEKK2 PB1 domain; bead flow cytometry, Alexa488-MEK5 binding to MEKK2 mutant; percent response, % at 10 µM; actives 0.35% (n = 290,000); in the data active means percent response above about 24%, passing the limit was not always enough
MEKK2wt confirm: raises or lowers MEK5 binding to wildtype human MEKK2, retest. shares compounds with MEKK3 PB1 HTS. bead flow cytometry, Alexa488-MEK5 binding to MEKK2 WT; actives lie on both sides. binding response (% of control), % at 10 µM. actives 2.4% (n = 5,900). AID 1892; in the data active means binding response below about 16% or above about 210%; inactive means in between
MEKK2mut confirm: signal of MEK5 binding to mutant human MEKK2, retest; shares compounds with MEKK3 PB1 HTS; bead flow cytometry, Alexa488-MEK5 binding to MEKK2 mutant; percent response, % at 10 µM; actives 2% (n = 5,900); AID 1893; in the data active means percent response mostly above about 71%, no sharp cut-off; inactive means mostly below about 38%;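 further: higher means compound restores mutant binding toward wildtype level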
MEKK3 confirm: MEKK3-MEK5 PB1 inhibition, single concentration confirmation | shares compounds with MEKK3 PB1 HTS | bead flow cytometry, Alexa488-MEK5 binding to MEKK3; stronger effect = lower value | binding response (% of control), % at 10 µM | actives 1.8% (n = 5,900) | AID 1894;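 active means binding response below 72% of control, or above a set upper limit, though filed actives all read lower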
Large screens that a line does not name were inactive (follow-up assays come after a bar, where shown); ! = a repeat was not active; [ ] = remark or other dose. An excerpt weighted towards active compounds, which were near 2.9% of everything screened.

Cc1ccc(NCC(=O)Nc2cccc(F)c2)cc1S(=O)(=O)N1CCCCCC1	none
COc1cc(OC)c(CN2CCc3c([nH]c4ccccc34)C2)cc1Br	MEKK2 mut-MEK5 30.0 | MEKK2wt confirm inactive | MEKK2mut confirm inactive | MEKK3 confirm inactive
Cc1nc2c(oc3ccc(Cl)cc32)c(=O)[nH]1	MEKK3 PB1 HTS 49[inhibitor] | MEKK2wt confirm inactive | MEKK2mut confirm inactive | MEKK3 confirm inactive
CCOC(=O)c1ccc(NC(=O)COc2ccc(S(=O)(=O)NC(C)(C)C)cc2)cc1	none
CCOC(=O)C1CCN(CC(O)COc2ccc(C(C)(C)C)cc2)CC1 (configuration not stated)	none
CC1CCCCC1NC(=O)/C(C#N)=C/c1ccccc1F (configuration not stated)	none
O=C(CN1CCN(Cc2ccc(Cl)cc2)CC1)N/N=C/c1ccccc1F	MEKK3 PB1 HTS 68[inhibitor], MEKK2 WT-MEK5 57[inhibitor] | MEKK2wt confirm inactive | MEKK2mut confirm inactive | MEKK3 confirm inactive
Cc1ccc(S(=O)(=O)N(C)Cc2ccc(C(=O)N/N=C/c3ccc(OC(F)F)cc3)cc2)cc1	none
CCCn1c(C)cc(C(=O)COC(=O)c2ccc[nH]c2=O)c1C	MEKK3 PB1 HTS 130 | MEKK2wt confirm inactive | MEKK2mut confirm inactive | MEKK3 confirm inactive
CC(C)(c1ccccc1)c1ccc(OCC(O)CNC2CCN(Cc3ccccc3)CC2)cc1 (configuration not stated)	MEKK2 WT-MEK5 252, dFosB activator inconclusive, MEKK2 mut-MEK5 62 | MEKK2wt confirm inactive | MEKK2mut confirm inactive | MEKK3 confirm inactive
C/C(=C\c1ccccc1)CN1CCC(C(=O)N2CCCCC2)CC1	MEKK3 PB1 HTS 138.0 | MEKK2wt confirm inactive | MEKK2mut confirm inactive | MEKK3 confirm inactive
CCCCN(CCCNC(=O)c1ccc2nc(N3CCOCC3)sc2c1)Cc1ccccc1	MEKK2 WT-MEK5 158.0 | MEKK2wt confirm inactive | MEKK2mut confirm inactive | MEKK3 confirm inactive
O=[N+]([O-])c1ccc(NN=Cc2cccc([N+](=O)[O-])c2)cc1	none (no result: MEKK3 PB1 HTS, DNA FID counter, MEKK2 WT-MEK5, MEKK2 mut-MEK5)
CCOc1ccc(-n2cc(C(=O)Nc3cccc(C)n3)c3cc(OC)c(OC)cc3c2=O)cc1	none
CCC[C@@H](CNC)NC[C@H](Cc1ccccc1)NCCCCc1ccccc1	MEKK2 WT-MEK5 154 | MEKK2wt confirm inactive | MEKK2mut confirm inactive | MEKK3 confirm inactive
Cc1ccc(N(C)C(=O)C2CCCN2S(=O)(=O)c2ccc3c(c2)n(C)c(=O)c(=O)n3C)cc1 (configuration not stated)	MEKK3 PB1 HTS 57.0[inhibitor] | MEKK2wt confirm inactive | MEKK2mut confirm inactive | MEKK3 confirm inactive
Cc1cc(NC(=O)CSc2nc3ccccc3c(=O)n2CCCC(=O)NCc2ccco2)n[nH]1	none
COc1ccc(N2CCN(CCCNC(=O)Cn3c(=O)c4cccn4c4cccnc43)CC2)cc1	MEKK2 WT-MEK5 138 | MEKK2wt confirm inactive | MEKK2mut confirm inactive | MEKK3 confirm inactive
O=C(NCc1ccc(N2CCCC2=O)cc1)Nc1cccc2ccccc12	MEKK3 PB1 HTS 1.0[inhibitor], MEKK2 WT-MEK5 -1.0[inhibitor] | MEKK2wt confirm inactive | MEKK2mut confirm inactive | MEKK3 confirm inactive
CSc1ccc2c(c1)C(N1CCN(C)CC1)Cc1ccccc1S2 (configuration not stated)	MEKK2 WT-MEK5 150, dFosB activator 19! | MEKK2wt confirm inactive | MEKK2mut confirm inactive | MEKK3 confirm inactive
O=S1(=O)CCO[C@H]2Cc3ccccc3[C@H]2N1Cc1ccc(F)cc1	none
Cc1ccc(/C=N/N=C2/NC(=O)C(CC(=O)N3CCOCC3)S2)cc1 (configuration not stated)	none
O=C(C[n+]1cccc(CNC(=O)c2ccc(OC(F)F)cc2)c1)Nc1cc(C(F)(F)F)ccc1Cl	MEKK2 WT-MEK5 144 | MEKK2wt confirm inactive | MEKK2mut confirm inactive | MEKK3 confirm inactive
O=C(CCn1c(=O)c2ccccc2n(Cc2cccnc2)c1=O)NCc1ccc2c(c1)OCO2	none
COc1ccccc1-n1cnnc1SC(C)C(=O)Nc1ccc(NC(C)=O)cc1 (configuration not stated)	MEKK2 WT-MEK5 56.0[inhibitor] | MEKK2wt confirm inactive | MEKK2mut confirm inactive | MEKK3 confirm inactive
Cc1ccc(-c2csc(NC(=O)C[n+]3cc(-c4ccccc4)n4c3CCC4)n2)cc1	MEKK2 WT-MEK5 167.0 (no result: dFosB activator) | MEKK2wt confirm inactive | MEKK2mut confirm inactive | MEKK3 confirm inactive
O=C1N(Cc2cccc(Cl)c2)C[C@@H]2C[C@@H](c3c[nH]c4ccccc34)N3CCC[C@@]123	MEKK3 PB1 HTS 63.0[inhibitor] (no result: MEKK2 WT-MEK5) | MEKK2wt confirm inactive | MEKK2mut confirm inactive | MEKK3 confirm inactive
CCOC(=O)c1c(CN2CCN(C)CC2)n(-c2ccccc2)c2cc(Br)c(O)cc12	none
O=C(Nc1ccc(Cl)c(Cl)c1)Nc1ccc(N2CCCC2)c(S(=O)(=O)Nc2ccccc2Cl)c1	MEKK2 WT-MEK5 44[inhibitor] | MEKK2wt confirm inactive | MEKK2mut confirm inactive | MEKK3 confirm inactive
CC(C)(C)c1cc(C(=O)O)nn1-c1ccccc1	MEKK3 PB1 HTS 2.0[inhibitor], MEKK2 WT-MEK5 3.0[inhibitor] | MEKK2wt confirm inactive | MEKK2mut confirm inactive | MEKK3 confirm inactive
CCOC(=O)C1=C(C)N(CCCC(=O)O)C(=O)NC1c1ccc(C(F)(F)F)cc1 (configuration not stated)	none (no result: DNA FID counter, dFosB activator)
CN1CCN(C2Cc3ccccc3Sc3ccc(Cl)cc32)CC1 (configuration not stated)	none (no result: MEKK3 PB1 HTS, DNA FID counter, MEKK2 WT-MEK5, MEKK2 mut-MEK5)
COC(=O)C(Cc1ccc(O)cc1)NC(=O)C12CC3CC(CC(C3)C1)C2 (configuration not stated)	none
CC(C)(C)C1CCC(C(=O)OCC(=O)c2ccc[nH]2)CC1 (configuration not stated)	none
COc1ccc(NC(=O)COc2ccc(Br)cc2)c(OC)c1	none
CCOC(=O)c1cnc2ccc(OCC)cc2c1NCCN1CCOCC1	none
COc1ccc(-c2csc(NC(=O)COC(=O)c3ccco3)n2)cc1	MEKK3 PB1 HTS 138 | MEKK2wt confirm inactive | MEKK2mut confirm inactive | MEKK3 confirm inactive
CCC(C)(C)NC(=O)CN(C(=O)c1csnn1)c1ccccc1-c1ccccc1	none
COCCNC(=O)COc1ccc(C)cc1C(=O)c1cc(C#N)c(=O)n(C2CC2)c1	none
O=C(Cn1nnc(-c2ccc(Cl)cc2)n1)N1CCN(C(=O)c2ccco2)CC1	none (no result: MEKK3 PB1 HTS, DNA FID counter, MEKK2 WT-MEK5, MEKK2 mut-MEK5)
CCCC(=O)NCCc1nc2ccccc2n1CCC	none
CCCC(=O)Nc1c2c(nc3ccccc13)N(c1ccccc1)CC2	none
CO/N=C/c1ccc(Oc2ccc(C)cc2)nc1	MEKK2 mut-MEK5 26 | MEKK2wt confirm inactive | MEKK2mut confirm inactive | MEKK3 confirm inactive
C#CC(=O)N(c1ccc(OC)c(OC)c1)C(C(=O)NC1CCCC1)c1cccs1 (configuration not stated)	MEKK3 PB1 HTS 125 | MEKK2wt confirm inactive | MEKK2mut confirm inactive | MEKK3 confirm inactive
